The list is not random: actives were taken first. Their share in the collection is about 2.3%.
aSyn rescue: inhibitors of alpha-synuclein toxicity in yeast. Yeast expressing alpha-synuclein, growth rescue, BacTiter-Glo, 24 h. Potency, µM (doses to about 46.1 µM), without a hit: top-dose growth rescue (activation), actives largely listed as activators. hit rate 0.14% among 370,000. AID 652106; note: potency is the fitted concentration of half-maximal effect; % of control where 0% means no effect; nearly all actives have a fitted effect of over 65% in size
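Rescue of yeast growth: cells expressing toxic alpha-synuclein, induced in galactose at OD600 0.02, incubated with compound 24 h at 30 C. ATP luminescence quantified growth; inhibitors of toxicity appear as activators.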
Abeta yeast res: A-beta toxicity reversal in yeast; yeast expressing A-beta42, growth rescue, OD600, 48 h; response scale: 0% DMSO, 100% iron-clioquinol control; Potency, µM (doses to about 46.1 µM), usual class: activators; hit rate 0.063% among 410,000; note: potency is the fitted concentration of half-maximal effect; nearly all actives have a fitted effect of over 55% in size
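Growth rescue measured by 600 nm absorbance after 48 h yeast culture at 30 C with compound. Values normalized between DMSO and an equimolar ferric chloride plus clioquinol control.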
TDP43 rescue: rescues yeast growth from TDP-43 toxicity. TDP-43 expressing yeast growth rescue, BacTiter-Glo, 24 h. Potency, µM (highest dose often 46.1 µM), without a hit: at the highest dose growth rescue (activation), hits mostly activators. hit rate 1.8% among 410,000; note: potency is the fitted concentration of half-maximal effect; % of control where 0% means no effect; nearly all actives have a fitted effect of over 50% in size
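Readout is BacTiter-Glo luminescence of cell growth, so inhibitors register as activators. TDP-43-expressing yeast at OD600=0.02 in galactose medium, after raffinose pregrowth to mid-log, were incubated with compound for 24 hr at 30 deg C.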
FUS suppressor: FUS proteinopathy suppression in yeast. S. cerevisiae FUS-expressing, growth rescue, OD600, 24 h. Potency, µM (series often up to 76.6 µM), usual class: activators. hit rate 0.24% among 390,000. AID 1347120;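 note: potency is the fitted concentration of half-maximal effect; plate controls were DMSO vehicle for no effect and reference control for full effect; nearly all actives have a fitted effect of over 55% in size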
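Yeast FUS proteinopathy model; galactose-induced FUS (2%), starting OD 0.005. Cpds in dilution series, 24hr, 30C, 99% humidity. Abs 600 nm growth. Pos ctrl CP55940 (top 92uM final); neg ctrl DMSO.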
CCT modulator: cytosolic chaperonin activity modulation. purified chaperonin ATPase assay, HTRF ADP detection, 30 min. activity change, % (no concentration beside the values), hits read low. hit rate 0.3% among 360,000. AID 651819; in the data active = activity change below about -30%; note: % is set by controls: 0 for no effect and ±100 for the full control effect
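Nucleotide hydrolysis assay: TRiC at 20–40 nM final (set by batch activity) with 10 uM ATP, 30 min at 37 °C, in presence of 76 uM compound. Detection by competitive ADP HTRF, 30 min ambient.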
MmCpn inh: inhibitors of Methanococcus maripaludis chaperonin TRiC (MmCpn) | hit rate 0.031% among 330,000 | purified Mm-Cpn ATPase, ADP Transcreener TR-FRET | Potency, µM (titrated, usually from 76.9 µM), for the others: at the highest dose activity, negative = inhibition, usual class: inhibitors; note: potency is the fitted concentration of half-maximal effect; % is set by controls: 0 for no effect and ±100 for the full control effect; nearly all actives have a fitted effect of over 80% in size
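ATPase turnover read by TR-FRET ADP competition (Eu cryptate antibody/ADP-d2, 665/590 nm): 10uM ATP final, 25nM Mm-CPN final, 30 min 37degC after 10-min compound preincubation, pH 7.4 Tris/KCl/MgCl2/DTT buffer.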
Starred values were filed as active, the others as inactive; i = inactive; ? = inconclusive; . = no result shown; [ ] = remark or other dose. Unless noted, calls come from the whole dose curve; as a rule, active = well fitted curve in the direction sought with a large enough effect; inconclusive = small, poorly fitted or top-dose-only effect, or another doubt; inactive = no such curve, though single readings can be large; an effect the other way counts as inactive or inconclusive.

SMILES | aSyn rescue | Abeta yeast res | TDP43 rescue | FUS suppressor | CCT modulator | MmCpn inh
CCCOc1cccc(C(=O)N/N=C/c2coc3ccccc3c2=O)c1 | 4% | i | ? | i | -37* | 1%
O=[N+]([O-])c1cc(S(=O)(=O)Nc2ccccc2)ccc1Nc1ccccc1 | 13% | ? | 13µM* | i | -2 | .
Cc1cc(NS(=O)(=O)c2ccc(NC(=O)CSc3nnc(-c4cccnc4)n3-c3ccccc3)cc2)nc(C)n1 | . | . | . | i | . | .
COc1ccc2c(c1)CCCC2NS(=O)(=O)OCC(Cl)(Cl)Cl (configuration not stated) | -3% | i | 35µM* | i | -1 | -2%
COc1cccc(-c2nn3c(-c4ccccn4)nnc3s2)c1 | -2% | i | 16µM* | i | -2 | 0%
S=c1[nH]nc(-c2n[nH]c3c2CCC3)n1N=Cc1ccc(Br)s1 | . | . | . | i | . | .
COc1ccc(/C=C/C(=O)NC(=S)NNC(=O)Cc2cccs2)cc1 | 13% | i | ? | i | 1 | -3%
COc1cc(/C=C\C(=O)OCn2nnc3ccccc3c2=O)cc(OC)c1OC | ? | i | 20µM* | i | -36* | -1%
COC(=O)c1ccc2nc(-c3ccccc3)c(Cc3ccc(C)cc3)n2c1 | 6% | i | 13µM* | i | 1 | .
Cc1sc2ccccc2[n+]1CC(=O)c1ccccc1 | 7% | i | 11µM* | ? | -5 | -4%
COc1ccc(-c2sc3ccc(N4CCOCC4)cc3c2C#CCO)cc1 | -10% | i | 14µM* | i | -2 | -17%
O=C(Cc1ccccc1)N(Cc1cccnc1)c1nc2c(F)cccc2s1 | . | i | ? | i | . | .
CCOC(=O)c1cccc(NC(=O)CN(C)S(=O)(=O)c2cc(OC)ccc2OC)c1 | . | . | . | i | . | .
C(=Nc1cccnc1)c1ccc2ccccc2n1 | 1% | . | . | . | . | .
CC1C=Cc2ccccc2N1C(=O)c1ccccc1 (configuration not stated) | 5% | i | -2% | i | -2 | -1%
CCOC(=O)CCCC(=O)N1CCN(/[N+]([O-])=N/Oc2ccc([N+](=O)[O-])cc2[N+](=O)[O-])CC1 | -84% | . | . | . | . | .
CC(C)NC(=S)NC(=O)c1ccc(-c2ccccc2)cc1 | -17% | i | 18µM* | i | -1 | 1%
COc1ccc(CN2C(=O)C(CC(=O)NC3CCCCC3)CC(C(=O)N(C)C)=C2C)cc1 (configuration not stated) | 3.5µM* | i | -4% | i | 1 | .
Cc1cc2oc(=O)cc(Cn3ncc(Cl)c(Cl)c3=O)c2cc1Cl | 5% | i | -10% | i | -48* | -2%
O=C(CSCc1ccccc1Cl)N/N=C/c1ccco1 | -9% | i | 13µM* | i | -2 | -1%
Clc1ccc(-c2cc3ccccc3nc2N2CCCC2)cc1 | -10% | i | -10% | i | 1 | -7%
CCn1c(SCC(=O)Nc2nc(-c3ccccc3)cs2)nnc1-c1ccccc1O | 14% | i | 20µM* | i | 0 | 2%
Cc1cccc(NC(=O)c2ccc(CN3CC(=O)N4CCCCC4C3=O)cc2)c1C (configuration not stated) | . | i | -1% | i | . | .
COc1ccccc1N1CCN(C(=O)c2oc3cc(C)cc(C)c3c2C)CC1 | 1% | i | 22µM* | ? | -1 | 1%
CCc1ccc(C(=O)c2cn(CC(=O)Nc3ccc(C)c(C)c3)c3ccccc3c2=O)cc1 | . | i | -7% | ? | . | .
SMILES | aSyn rescue | Abeta yeast res | TDP43 rescue | FUS suppressor | CCT modulator | MmCpn inh
O=C(Nc1ccccc1-c1ccccc1)c1cnccn1 | 0% | i | 18µM* | i | 1 | -5%
CCn1c(/C=C/c2ccc(F)cc2)nc2ccccc2c1=O | -13% | i | 22µM* | i | -4 | -3%
Clc1ccc(-c2nnc(SCc3cccc4ccccc34)n2Cc2ccco2)cc1 | . | . | . | i | . | .
O=C(c1ccco1)N1CCN(C(=O)c2ccc(-c3ccc(Cl)cc3)o2)CC1 | -1% | i | 22µM* | i | -1 | -8%
Nn1c(SCC(=O)Nc2cc(C(F)(F)F)ccc2Cl)nnc1-c1n[nH]c2c1CCC2 | . | . | . | i | . | .
COc1cc(OC)c(NC(=O)CCc2nc(-c3cccs3)no2)cc1Cl | 8% | i | 20µM* | i | 2 | -16%
O=C(O)/C=C/C(=O)Nc1ccccc1-c1ccccc1NC(=O)/C=C/C(=O)O | -9% | i | -4% | i | -1 | 1%
COc1ccc(NC(=O)NCCCN2CCCC2=O)c(OC)c1 | . | i | 0.001µM* | i | 1 | 2%
O=C1N/C(=N\N=C\c2ccccn2)SC1Cc1cccc(SC(F)F)c1 (configuration not stated) | 5µM* | ? | 29% | . | -1 | -1%
COc1ccc(-n2nnnc2-c2cccc(OC)c2)cc1 | 2% | i | 13µM* | i | 1 | -2%
Nc1ccc(-c2nc3ccc(N)cc3[nH]2)cc1 | 3% | i | 0% | i | 0 | ?
COc1ccc(-c2cc(C(=O)NN=Cc3ccccc3F)[nH]n2)cc1 | . | . | . | i | . | .
CCOC(=O)c1ccc2nc(NC(=O)C(C)C)sc2c1 | -6% | ? | 10µM* | i | -3 | 0%
COc1ccc([N+](=O)[O-])cc1NC(=O)CSCc1ccccc1 | 8% | i | 13µM* | i | -2 | 2%
O=C(Nc1nc(-c2cccs2)c(-c2ccccc2)s1)c1ccco1 | -24% | i | 13µM* | i | -1 | -14%
Cc1ccc2nc3sc(C(=O)NCCCN(C)c4ccccc4)cc3cc2c1 | . | i | ? | i | . | .
Cc1ccccc1COC[C@H](CC(C)C)N1CCN(C(=O)c2cccc(C(F)(F)F)c2)CCC1=O | 27% | i | 11% | ? | 1 | 0%
CC1(C)CC(=O)c2cc(C(=O)Nc3cccc4ccccc34)c(=O)[nH]c2C1 | 1% | . | . | . | . | .
COC(=O)[C@]12C[C@H](CC(=O)NCc3cccc4ccccc34)C(=O)N(Cc3ccc4c(c3)OCO4)C1=C[C@H](C(C)C)O[C@@H]2C1CC1 | . | . | . | 13µM* | . | .
